The target in assay [1] is Ribosomal protein S6 kinase alpha-6 (Homo sapiens) (UniProt Q9UK32). To be noted: at 1 µM.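 Note: each value is a mean inhibition of RSK4 from a GSK PKIS panel screen.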
The target of assay [2] is T1, Serine/threonine-protein kinase Sgk1 (Homo sapiens) (UniProt O00141).
T1 sequence (whole entry): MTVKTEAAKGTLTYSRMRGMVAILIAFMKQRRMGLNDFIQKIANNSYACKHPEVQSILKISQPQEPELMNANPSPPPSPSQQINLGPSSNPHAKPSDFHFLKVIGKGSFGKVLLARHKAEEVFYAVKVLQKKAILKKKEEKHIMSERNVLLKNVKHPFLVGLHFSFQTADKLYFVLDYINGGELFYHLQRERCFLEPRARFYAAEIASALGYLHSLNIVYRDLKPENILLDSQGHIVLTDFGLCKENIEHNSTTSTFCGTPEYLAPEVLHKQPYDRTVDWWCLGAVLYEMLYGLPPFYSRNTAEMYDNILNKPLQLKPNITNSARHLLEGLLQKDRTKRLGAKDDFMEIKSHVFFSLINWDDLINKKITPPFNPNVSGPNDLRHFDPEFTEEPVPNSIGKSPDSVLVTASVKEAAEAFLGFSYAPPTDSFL
To be noted: at 0.1 µM.

The target in assay [3] is T1, Serine/threonine-protein kinase Sgk1 (Homo sapiens). To be noted: at 1 µM.
Assay [4] has as its target T2, Serine/threonine-protein kinase Sgk2 (Homo sapiens) (UniProt Q9HBY8).
T2 sequence (whole entry): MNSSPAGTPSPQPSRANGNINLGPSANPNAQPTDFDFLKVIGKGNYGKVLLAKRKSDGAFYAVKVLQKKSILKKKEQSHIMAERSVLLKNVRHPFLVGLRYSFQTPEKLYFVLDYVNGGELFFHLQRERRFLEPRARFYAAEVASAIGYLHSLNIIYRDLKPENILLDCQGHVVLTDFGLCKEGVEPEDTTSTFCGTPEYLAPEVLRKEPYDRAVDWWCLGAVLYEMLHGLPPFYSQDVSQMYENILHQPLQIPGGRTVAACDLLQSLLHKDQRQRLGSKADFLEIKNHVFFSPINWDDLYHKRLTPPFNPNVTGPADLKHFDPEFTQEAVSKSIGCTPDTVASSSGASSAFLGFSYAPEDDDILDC
To be noted: at 0.1 µM.

The target of assay [5] is T2, Serine/threonine-protein kinase Sgk2 (Homo sapiens). To be noted: at 1 µM.
Assay [6] deals with T3, Serine/threonine-protein kinase Sgk3 (Homo sapiens) (UniProt Q96BR1).
T3 sequence (whole entry): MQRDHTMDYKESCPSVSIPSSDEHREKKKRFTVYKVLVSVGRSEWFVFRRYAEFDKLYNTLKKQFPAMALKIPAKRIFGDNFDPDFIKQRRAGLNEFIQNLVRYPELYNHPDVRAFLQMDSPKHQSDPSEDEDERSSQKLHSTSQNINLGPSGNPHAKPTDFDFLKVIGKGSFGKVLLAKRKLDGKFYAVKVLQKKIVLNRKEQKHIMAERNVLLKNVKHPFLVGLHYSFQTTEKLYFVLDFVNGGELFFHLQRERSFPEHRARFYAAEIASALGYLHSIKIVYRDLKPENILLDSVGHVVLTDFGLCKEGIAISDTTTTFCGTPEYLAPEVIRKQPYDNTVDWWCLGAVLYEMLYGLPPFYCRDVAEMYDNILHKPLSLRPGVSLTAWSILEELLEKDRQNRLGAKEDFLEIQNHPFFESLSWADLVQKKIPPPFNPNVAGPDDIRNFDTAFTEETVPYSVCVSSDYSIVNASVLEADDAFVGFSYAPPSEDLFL
The settings on record: at 0.1 µM.

For assay [7], the target named is T3, Serine/threonine-protein kinase Sgk3 (Homo sapiens). To be noted: at 1 µM.
Assay [8] addresses 5'-AMP-activated protein kinase catalytic subunit alpha-1 (Homo sapiens) (UniProt Q13131). To be noted: at 0.1 µM.
The target is the same in assay [9]. The settings on record: at 1 µM.
Assay [10] has as its target 5'-AMP-activated protein kinase catalytic subunit alpha-2 (Homo sapiens) (UniProt P54646). To be noted: at 0.1 µM.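 Note: mean inhibition measured on the AMPK complex of alpha2, beta1 and gamma1 subunits.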

Each structure is given as a SMILES string.

Sequence of 5'-AMP-activated protein kinase catalytic subunit alpha-1 (Homo sapiens) (Q13131 whole entry, looked up): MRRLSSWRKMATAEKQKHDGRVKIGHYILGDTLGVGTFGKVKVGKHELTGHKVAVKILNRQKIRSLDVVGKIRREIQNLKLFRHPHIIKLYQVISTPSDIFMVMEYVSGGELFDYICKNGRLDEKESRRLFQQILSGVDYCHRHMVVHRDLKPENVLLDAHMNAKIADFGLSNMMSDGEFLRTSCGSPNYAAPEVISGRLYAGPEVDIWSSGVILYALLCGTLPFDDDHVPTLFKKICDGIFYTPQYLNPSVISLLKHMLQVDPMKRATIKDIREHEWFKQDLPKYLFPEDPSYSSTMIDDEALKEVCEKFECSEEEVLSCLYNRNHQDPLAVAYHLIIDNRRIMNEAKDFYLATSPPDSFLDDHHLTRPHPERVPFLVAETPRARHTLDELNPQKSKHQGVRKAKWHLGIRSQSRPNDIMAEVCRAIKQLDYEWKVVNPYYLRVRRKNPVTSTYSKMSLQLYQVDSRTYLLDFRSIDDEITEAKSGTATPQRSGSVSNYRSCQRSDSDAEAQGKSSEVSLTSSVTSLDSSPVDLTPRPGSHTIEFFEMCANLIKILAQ
Sequence of 5'-AMP-activated protein kinase catalytic subunit alpha-2 (Homo sapiens) (P54646 whole entry, looked up): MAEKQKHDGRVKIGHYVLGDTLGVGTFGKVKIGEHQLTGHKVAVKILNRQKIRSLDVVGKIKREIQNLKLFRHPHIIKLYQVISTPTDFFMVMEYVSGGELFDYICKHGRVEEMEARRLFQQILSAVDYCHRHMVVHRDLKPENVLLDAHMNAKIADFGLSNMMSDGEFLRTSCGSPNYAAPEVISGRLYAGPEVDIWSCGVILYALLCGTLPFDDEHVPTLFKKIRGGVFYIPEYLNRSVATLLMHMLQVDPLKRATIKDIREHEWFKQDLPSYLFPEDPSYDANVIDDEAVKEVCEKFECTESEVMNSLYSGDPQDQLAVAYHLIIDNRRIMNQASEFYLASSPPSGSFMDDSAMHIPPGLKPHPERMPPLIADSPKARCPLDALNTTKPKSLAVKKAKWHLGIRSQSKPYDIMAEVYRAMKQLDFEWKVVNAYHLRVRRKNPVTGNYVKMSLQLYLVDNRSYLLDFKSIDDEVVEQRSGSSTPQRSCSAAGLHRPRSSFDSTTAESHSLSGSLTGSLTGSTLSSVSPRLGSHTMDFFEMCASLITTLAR
Sequence of Ribosomal protein S6 kinase alpha-6 (Homo sapiens) (Q9UK32 whole entry): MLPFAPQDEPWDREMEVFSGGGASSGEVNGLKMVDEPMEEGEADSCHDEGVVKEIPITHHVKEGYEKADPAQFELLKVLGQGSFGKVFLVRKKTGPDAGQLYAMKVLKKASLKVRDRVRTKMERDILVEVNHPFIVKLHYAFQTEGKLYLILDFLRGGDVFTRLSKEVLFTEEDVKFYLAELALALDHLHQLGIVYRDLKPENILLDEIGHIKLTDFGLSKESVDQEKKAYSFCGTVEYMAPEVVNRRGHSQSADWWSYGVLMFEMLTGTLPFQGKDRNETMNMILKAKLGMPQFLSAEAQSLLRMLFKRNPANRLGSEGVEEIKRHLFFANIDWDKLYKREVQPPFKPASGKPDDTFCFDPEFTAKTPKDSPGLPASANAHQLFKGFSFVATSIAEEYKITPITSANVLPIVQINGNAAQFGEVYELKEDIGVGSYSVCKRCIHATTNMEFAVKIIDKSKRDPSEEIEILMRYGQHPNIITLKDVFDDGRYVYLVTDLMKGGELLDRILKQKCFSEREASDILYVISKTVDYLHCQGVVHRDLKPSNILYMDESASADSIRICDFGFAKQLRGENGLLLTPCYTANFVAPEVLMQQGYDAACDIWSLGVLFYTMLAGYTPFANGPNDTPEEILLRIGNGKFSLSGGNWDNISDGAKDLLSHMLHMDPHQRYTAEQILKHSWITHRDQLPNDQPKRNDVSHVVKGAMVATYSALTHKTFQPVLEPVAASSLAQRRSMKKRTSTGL

Usually inhibition stands for the relative decrease from the control value, in per cent. For the compound `COc1cc(Nc2nccc(Nc3ccc4c(C)n[nH]c4c3)n2)cc(OC)c1OC`, the inhibition in assay [1] is 2.74%; in assay [2] it was 3.49%; in assay [3], 5.3%; in [4], -0.28%; in assay [5], -0.14%; in assay [6] it was 2.13%. For the same compound, the inhibition in assay [7] turned out to be 1.07%; in [8], 1.6%; in assay [9], 1.71%; in assay [10] it was 2.15%.

On to `CN1CCC(n2cnc(-c3ccc(F)cc3)c2-c2ccnc(N)n2)CC1`, for which the inhibition was determined as 3.17% in [1]; 2.03% in assay [2]; 5.81% in assay [3]; 0.15% in [4]; 7.47% in [5]; 2.25% in assay [6]. For the same compound, the inhibition in assay [7] was 2.99%; in assay [8], 2.2%; in [9], 7.91%; in [10] it was -1.23%.

Take `N#Cc1c(NC(=O)c2ccc(F)cc2)sc2c1CCCC2`: the inhibition was 0.81% in assay [1]; 0.29% in assay [2]; 2.65% in [3]; -3.36% in assay [4]; 0.76% in [5]; -0.34% in assay [6]. Moreover, the inhibition in assay [7] came to 1.54%; in assay [8] it was 1.88%; in [9], 1.54%; in assay [10], 0.31%.

Consider `N#Cc1c(NC(=O)CN2CCOCC2)sc2c1CCCC2`, for which the inhibition in assay [1] was 1.35%; in assay [2] it was 0.28%; in assay [3], 5.76%; in assay [4], 2.3%; in [5], 4.38%; in [6], 3.14%. Also, the inhibition was found to be 4.05% in assay [7], 3.31% in [8], 4.25% in assay [9] and 1.66% in [10].

On to `CS(=O)(=O)CCNCc1ccc(-c2ccc3ncnc(Nc4ccc(OCc5ccccc5)c(C(F)(F)F)c4)c3c2)o1`, for which the inhibition in [1] turned out to be 0.75%; in assay [2], 3.38%; in assay [3], 3.03%; in assay [4], 1.55%; in assay [5] it was 1.26%; in assay [6] it was 2.51%. Also, the inhibition in assay [7] is 4.06%; in [8], 3.06%; in [9] it was 2.92%; in assay [10], -6.64%.

Consider `Cc1cccc(Nc2ncc(-c3ccccc3)o2)c1`, for which the inhibition in assay [1] was found to be 2.13%; in [2], 1.63%; in assay [3], 2.62%; in assay [4], 3.96%; in [5], 2.16%; in assay [6] it was 0.65%. The inhibition in assay [7] was determined as 1.3%; in assay [8] it was 3.82%; in assay [9], 4.04%; in assay [10], 4.67%.

With `CN(C)CCOc1ccc(-c2nc(-c3ccncc3)c(-c3ccc4c(c3)CC/C4=N\O)[nH]2)cc1`, the inhibition in assay [1] was 2.06%; in [2] it was 2.17%; in [3], 4.78%; in assay [4], 2.44%; in assay [5], 5.4%; in assay [6], 2.89%. Also, the inhibition is 4.02% in [7], 2.12% in assay [8], 5.29% in [9] and -0.6% in assay [10].

For `Fc1cccc(COc2ccc(Nc3ncnc4sc(-c5ccco5)cc34)cc2Cl)c1`, the inhibition in assay [1] worked out at 1.67%; in assay [2] it was 2.84%; in assay [3], 3.04%; in assay [4], 1.55%; in [5] it was 0.68%; in assay [6], 4.19%. Moreover, the inhibition in assay [7] was found to be 4.61%; in [8], 2.46%; in assay [9], 4.38%; in assay [10], 4.1%.

`CC(C)(CO)CNC(=O)c1ccc2c(c1)/C(=N/Nc1ccc(S(N)(=O)=O)cc1)C(=O)N2`: the inhibition in [1] was 9.45%; in [2], 0.94%; in assay [3], 8.72%; in assay [4], 0.65%; in [5] it was 3.3%; in [6], -2.66%. The inhibition stood at 3.04% in assay [7], 26% in [8], 72.3% in assay [9] and 6.91% in assay [10].

In the case of `COc1ccc(-c2cc3c(N)ncnc3o2)cc1`, the inhibition is 1.58% in [1]; 0.5% in assay [2]; -0.33% in assay [3]; -1.01% in assay [4]; 1.43% in [5]; -1.34% in [6]. For the same compound, the inhibition was -2.55% in assay [7], 0.03% in [8], 0.8% in [9] and 0.21% in assay [10].

Regarding `CCn1c(-c2nonc2N)nc2c(C#CC(C)(C)O)nc(OC[C@H](N)c3ccccc3)cc21`, the inhibition in [1] stood at 7.07%; in assay [2], 1.86%; in assay [3], 3.49%; in assay [4], 5.31%; in assay [5] it was 13.4%; in assay [6], 31.1%. The inhibition in assay [7] was 57.7%; in assay [8], 17.7%; in [9], 65.7%; in assay [10], 4.97%.

`O=S(=O)(CCNCc1ccc(-c2ccc3ncnc(Nc4ccc(OCc5cccc(F)c5)c(Cl)c4)c3c2)o1)c1ccccc1`: the inhibition in assay [1] amounted to 1.81%; in [2] it was 4.12%; in [3], 4.02%; in assay [4] it was 4.25%; in assay [5], 7.28%; in assay [6], 6.67%. Also, the inhibition was found to be 5.71% in [7], 7.7% in assay [8], 5.94% in assay [9] and 3.89% in assay [10].

In the case of `Cc1ccc2c(-c3ccnc(Nc4ccccc4)n3)c(-c3ccc(F)cc3)nn2n1`, the inhibition in assay [1] was 4.74%; in assay [2], 2.01%; in assay [3] it was 1.69%; in [4], 2.15%; in [5], 3.69%; in assay [6], 2.63%. Moreover, the inhibition in assay [7] was found to be 2.1%; in assay [8] it was 2.48%; in assay [9], 2.15%; in assay [10], 0.59%.

`CNC(=O)c1cc(-c2ccc(F)cc2)cc(-c2ccc(S(=O)(=O)N3CCCC3)cc2)c1N`: the inhibition in assay [1] came to 1.28%; in [2], 2.26%; in assay [3] it was 1.89%; in assay [4], 2.87%; in [5], 0.33%; in assay [6] it was 2.62%. The inhibition in assay [7] turned out to be 3.57%; in assay [8], 1.77%; in assay [9], 2.03%; in assay [10], 6.28%.

Take `COc1ccc(-c2cc(-c3c[nH]nc3-c3ccccn3)ccn2)cc1`: the inhibition in assay [1] is 1.8%; in assay [2], 2.87%; in assay [3], 7.39%; in [4] it was 5.02%; in assay [5] it was 5.93%; in [6], 4.82%. The inhibition in [7] is 6.74%; in assay [8] it was 4.71%; in assay [9], 6.63%; in [10], 0.83%.

As for `[O-][S+]1CCN(Cc2ccc(-c3ccc4ncnc(Nc5ccc(OCc6cccc(F)c6)c(Cl)c5)c4c3)o2)CC1`, the inhibition in [1] is 1.89%; in assay [2], 3.42%; in assay [3] it was 4%; in assay [4] it was -0.64%; in assay [5] it was 2.65%; in assay [6] it was 4.53%. For the same compound, the inhibition in assay [7] amounted to 3.72%; in assay [8], 3.59%; in assay [9], 5.6%; in assay [10], 5.66%.
